Laboratory results from PubChem BioAssay (NCATS).
Records with an inconclusive call do not appear. The source made the active and inactive calls. Unless noted, calls follow the shape of the dose curve; as a rule, active = well fitted curve in the direction sought with a large enough effect; inconclusive = small, poorly fitted or top-dose-only effect, or another doubt; inactive = no such curve, though single readings can be large; an effect the other way counts as inactive or inconclusive.

Experiments:
[1] = molecular target: ATP-dependent 6-phosphofructokinase (Trypanosoma brucei brucei) (UniProt O15648); experiment: qHTS Assay to Find Inhibitors of T. brucei phosphofructokinase: hit validation (AID 492961);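 also: luminescence reports ADP formed as PFK phosphorylates fructose-6-phosphate with ATP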
Outline: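 Measures ADP output of PFK (1.25 nM) at 0.1 mM ATP, 0.5 mM F6P, pH 8.0 TEA buffer with 5 mM MgCl2. No-enzyme wells define full inhibition; uninhibited enzyme wells define zero.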

[2] = molecular target: Ubiquitin carboxyl-terminal hydrolase 1 (Homo sapiens) (UniProt O94782); experiment: Inhibitors of USP1/UAF1: Pilot qHTS (AID 504865);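 also: rhodamine fluorescence freed from ubiquitin-rhodamine substrate followed over time; top concentration of the series differs between compounds; nearly all actives have a fitted effect of over 35% in size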
Outline: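 USP1/UAF1 complex (1nM) preincubated with compound 15 min at room temperature, then Ub-Rho substrate (150nM final) added. Fluorescence read kinetically at 480/540 nm, 6 reads every 60 seconds. Buffer: 50mM HEPES pH 7.8, 0.5mM EDTA, 0.1 mg/ml BSA, 1mM TCEP, 0.01% Tween-20.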

[3] = molecular target: Luciferin 4-monooxygenase (Photinus pyralis) (UniProt P08659); experiment: Biochemical firefly luciferase enzyme assay for NPC (AID 624030);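 also: purified P. pyralis luciferase at 10 nM with luciferin and ATP substrate; nearly all actives have a fitted effect of over 70% in size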
Outline: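 Direct inhibition of firefly luciferase enzyme (10 nM final, 50 mM Tris Acetate) assessed by luminescence within 5 minutes. Percent activity scaled between DMSO and PTC124 positive control, with concentration-effect curves classified by fit quality and response.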

[4] = S16 Schwann cell viability assay (CellTiter-Glo assay) (AID 624031); also: potency is read from the fitted curve at half-maximal effect; nearly all actives have a fitted effect of over 70% in size
Outline: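 CellTiter-Glo ATP luminescence counter-screen in untransfected S16 rat Schwann cells, 24h compound exposure at 37 degree Celsius after overnight seeding (500-750 cells/well); response scaled between cell-free wells and DMSO (0% activity), curves classed by r2 and magnitude.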

[5] = S16 Schwann cell PMP22 intronic element firefly luciferase assay (AID 624032); also: potency is read from the fitted curve at half-maximal effect; nearly all actives have a fitted effect of over 30% in size
Outline: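 Luciferase reporter of PMP22 intronic-element expression in stably transfected S16 rat Schwann cells, read by ONE-Glo luminescence after 24 h compound exposure at 37 C. Activity scaled between DMSO (0%) and positive-control PTC124; concentration-effect curves quality-classified.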

[6] = S16 Schwann cell PMP22 intronic element beta-lactamase assay (AID 624044; calls by dose curve; also: potency is read from the fitted curve at half-maximal effect; nearly all actives have a fitted effect of over 15% in size); details: S16 rat Schwann cells, PMP22 element beta-lactamase FRET, 24 h; ratio activity, negative = inhibition: at 38.3 µM (top of the series) unless noted
Outline: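 Rat S16 Schwann cells with beta-Lac driven by a PMP22 intronic element, compound-treated 24 h at 37 °C. LiveBLAzer FRET B/G read: 460 nm normalized to potassium clavulanate vs DMSO; 535 nm FRET as viability; concentration-effect curves classified.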

[7] = Primary qHTS for Huh7 cytotoxicity: counterscreen for inhibitors of MERS-S pseudotyped particle cell entry (AID 1479147; calls by dose curve); details: outcome: dose series up to 57.1 µM unless noted
[8] = Primary qHTS for inhibitors of MERS-S pseudo-typed particle cell entry (AID 1479149; calls by dose curve; also: nearly all actives have a fitted effect of over 60% in size); details: outcome: dose series up to 57.1 µM unless noted
[9] = Primary qHTS for Vero E6 cytotoxicity: counterscreen for inhibitors of SARS-S pseudo-typed particle cell entry (AID 1479150; calls by dose curve); details: outcome: dose series up to 57.1 µM unless noted
[10] = Cytotoxicity counterscreen for inhibitors of SARS-CoV-2 cell entry (AID 1645845; calls by dose curve; also: nearly all actives have a fitted effect of over 50% in size); details: outcome: dose series up to 57.1 µM unless noted
Outline: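 48 h compound treatment (after 1 h preincubation), HEK293-ACE2 cells, 37 C/5% CO2; ATP luminescence endpoint; normalized to cell wells and media blanks.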

[11] = Primary qHTS to identify inhibitors of SARS-CoV-2 cell entry (AID 1645846; calls by dose curve; also: nearly all actives have a fitted effect of over 45% in size); details: SARS-CoV-2 pseudovirus cell entry assay, luminescence; activity change, negative = inhibition: at 57.1 µM (top of the series) unless noted
Outline: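 Luminescence readout (Bright-Glo luciferase) 48 h after pseudoparticle addition. HEK293-ACE2 cells, 1500/well; compound pre-incubation 1 h; Normalized to spike PP and bald PP.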

[12] = molecular target: Glutathione peroxidase 1 (Homo sapiens) (UniProt P07203); experiment: Primary qHTS Assay for Inhibitors of Recombinant Selenoprotein Glutathione Peroxidase 1 (GPX1) (AID 1845191); also: nearly all actives have a fitted effect of over 65% in size
Outline: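 10 nM GPX1 + cpd, 30 min RT; start w/ 1 mM GSH, 0.5 mM cumene hydroperoxide, 0.5 mM NADPH, 100 nM GR, 0.01% BSA; buffer 50 mM Tris-HCl pH 7.5, 2 mM EDTA, 150 mM NaCl; Fl 340/450, 0 & 15 min.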

[13] = molecular target: Phospholipid hydroperoxide glutathione peroxidase GPX4 (Homo sapiens) (UniProt P36969); experiment: Primary qHTS Assay for Inhibitors of Recombinant Selenoprotein Glutathione Peroxidase 4 (GPX4) (AID 1845192); also: nearly all actives have a fitted effect of over 65% in size
Outline: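 NADPH consumption, followed by fluorescence at 340/450 nm between 0 and 15 min, reports GPX4 activity via coupled glutathione reductase (100 nM). Enzyme 200 nM was pre-exposed to compound 30 min; 0.5 mM cumene hydroperoxide and 1 mM GSH served as substrates.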

[14] = qHTS profiling for inhibitors of Plasmodium falciparum proliferation (AID 504749); also: potency is read from the fitted curve at half-maximal effect; nearly all actives have a fitted effect of over 60% in size; details: P. falciparum in erythrocytes, SYBR Green DNA, 72 h
Outline: (§1)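 Three-day growth assay of blood-stage parasites in erythrocytes (0.3% parasitemia, 2.5% hematocrit) at 37 C, 5% CO2, quantified by SYBR Green DNA staining after overnight detergent lysis.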

[15] = system: 3D7; experiment: as above; details: P. falciparum in erythrocytes, SYBR Green DNA, 72 h; series mostly up to 28.7 µM
Outline: as §1

[16] = system: 7G8; experiment: as above; details: P. falciparum in erythrocytes, SYBR Green DNA, 72 h; series mostly up to 12.8 µM
Outline: as §1

Chain of ATP-dependent 6-phosphofructokinase (Trypanosoma brucei brucei) (O15648 whole entry, looked up): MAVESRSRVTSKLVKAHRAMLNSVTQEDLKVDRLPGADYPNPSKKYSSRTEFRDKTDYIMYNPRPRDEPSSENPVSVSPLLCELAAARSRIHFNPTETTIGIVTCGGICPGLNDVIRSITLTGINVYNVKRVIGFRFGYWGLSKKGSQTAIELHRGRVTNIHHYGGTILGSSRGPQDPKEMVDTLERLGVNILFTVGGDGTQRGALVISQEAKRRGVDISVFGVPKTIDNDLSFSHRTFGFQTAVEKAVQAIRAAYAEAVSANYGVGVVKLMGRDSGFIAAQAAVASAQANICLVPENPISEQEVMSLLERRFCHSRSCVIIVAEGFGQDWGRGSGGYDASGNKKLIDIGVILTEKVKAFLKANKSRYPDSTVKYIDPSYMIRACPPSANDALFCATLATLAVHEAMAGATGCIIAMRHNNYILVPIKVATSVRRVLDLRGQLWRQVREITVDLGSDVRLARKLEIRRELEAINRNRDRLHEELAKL
Chain of Ubiquitin carboxyl-terminal hydrolase 1 (Homo sapiens) (O94782 whole entry, looked up): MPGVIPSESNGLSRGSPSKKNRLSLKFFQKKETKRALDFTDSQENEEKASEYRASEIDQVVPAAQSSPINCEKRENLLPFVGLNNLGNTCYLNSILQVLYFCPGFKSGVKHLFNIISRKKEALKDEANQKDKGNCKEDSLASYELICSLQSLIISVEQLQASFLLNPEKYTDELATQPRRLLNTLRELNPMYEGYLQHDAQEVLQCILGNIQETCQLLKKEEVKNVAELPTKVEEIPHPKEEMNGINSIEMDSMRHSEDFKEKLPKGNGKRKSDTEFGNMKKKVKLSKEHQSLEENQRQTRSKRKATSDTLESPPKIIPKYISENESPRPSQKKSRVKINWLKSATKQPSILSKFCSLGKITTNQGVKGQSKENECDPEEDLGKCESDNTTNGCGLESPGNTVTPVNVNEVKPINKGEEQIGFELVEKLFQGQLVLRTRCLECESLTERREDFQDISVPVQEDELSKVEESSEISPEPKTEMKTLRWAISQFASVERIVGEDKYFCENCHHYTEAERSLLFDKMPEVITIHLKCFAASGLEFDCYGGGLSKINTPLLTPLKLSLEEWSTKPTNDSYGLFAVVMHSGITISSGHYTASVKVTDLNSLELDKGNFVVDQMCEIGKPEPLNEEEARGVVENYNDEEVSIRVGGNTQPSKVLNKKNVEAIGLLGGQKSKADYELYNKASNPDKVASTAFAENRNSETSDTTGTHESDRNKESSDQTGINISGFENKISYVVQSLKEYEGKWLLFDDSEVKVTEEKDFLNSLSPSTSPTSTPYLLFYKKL
Chain of Phospholipid hydroperoxide glutathione peroxidase GPX4 (Homo sapiens) (P36969 whole entry, looked up): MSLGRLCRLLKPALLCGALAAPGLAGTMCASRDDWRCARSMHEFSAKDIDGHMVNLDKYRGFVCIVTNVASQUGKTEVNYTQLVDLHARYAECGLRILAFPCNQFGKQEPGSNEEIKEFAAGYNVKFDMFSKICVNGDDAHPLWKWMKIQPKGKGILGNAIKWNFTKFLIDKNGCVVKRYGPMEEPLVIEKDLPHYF
Chain of Glutathione peroxidase 1 (Homo sapiens) (P07203 whole entry, looked up): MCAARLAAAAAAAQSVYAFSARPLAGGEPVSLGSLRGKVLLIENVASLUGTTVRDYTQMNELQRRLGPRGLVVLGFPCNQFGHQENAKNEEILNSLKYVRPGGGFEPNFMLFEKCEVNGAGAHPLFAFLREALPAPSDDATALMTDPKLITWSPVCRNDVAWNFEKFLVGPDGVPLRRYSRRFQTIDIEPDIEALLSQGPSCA
Chain of Luciferin 4-monooxygenase (Photinus pyralis) (P08659 whole entry, looked up): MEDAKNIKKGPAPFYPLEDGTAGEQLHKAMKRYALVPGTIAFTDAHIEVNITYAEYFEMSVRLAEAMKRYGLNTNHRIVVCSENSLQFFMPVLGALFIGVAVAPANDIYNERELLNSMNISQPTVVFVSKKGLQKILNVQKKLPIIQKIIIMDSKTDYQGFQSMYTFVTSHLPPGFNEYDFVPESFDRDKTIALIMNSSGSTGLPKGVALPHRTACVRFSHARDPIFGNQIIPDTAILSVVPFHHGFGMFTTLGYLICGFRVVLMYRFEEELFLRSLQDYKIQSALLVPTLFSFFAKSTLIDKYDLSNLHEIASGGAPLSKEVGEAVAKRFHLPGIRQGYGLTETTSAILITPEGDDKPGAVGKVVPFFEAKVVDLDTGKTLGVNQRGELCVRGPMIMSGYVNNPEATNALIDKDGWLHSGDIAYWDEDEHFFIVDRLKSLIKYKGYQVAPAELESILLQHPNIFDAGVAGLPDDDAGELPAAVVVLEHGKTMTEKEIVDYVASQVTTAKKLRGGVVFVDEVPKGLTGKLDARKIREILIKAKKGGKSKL

CO[C@@H](COC(N)=O)C1=C(N2CC2)C(=O)C(C)=C(N2CC2)C1=O
active: Potency [4] 32.2 µM | Potency [5] 36.1 µM | Potency [6] 0.354 µM | Potency ([14]; parasite line A) 0.891 µM | Potency ([14]; parasite line B) 1.41 µM | Potency [15] 1.26 µM | Potency [16] 1.26 µM
inactive: Potency [1] | Potency [2] | Potency [3] | Potency [7] | Potency [8] | Potency [9] | Potency [10] | Potency [12] | Potency [13]
-18.1%: activity change, negative = inhibition [11]
